# Activity calls are given as the source filed them.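 How the source made its calls: active means fitted half-maximal concentration AC50 at or below ten times the highest valid tested dose, with signal falling as DNA is displaced (actives reach about 34 µM in these data); inconclusive means flat fit at moderate signal loss, or poor fit quality; inactive means the rest, including signal rising instead of falling.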
# Assay: acridine orange-DNA binding displacement – biochemical, fluorescence polarization, cherry-picked samples, set 2, artefact control for KSHV LANA DNA-binding inhibitor project, dose response (AID 504727)
# Settings: series mostly up to 35 µM
row,SMILES,AC50
1,CCOC(=O)CCCn1c(C)nc(=O)c(-c2ccccc2)c1C,inactive
2,COc1ccc2c3c(cccc13)C(=O)CC2,6.92 µM (active)
3,COc1cc(OC)cc(C(=O)NC2CC3CCC(C2)N3C)c1 (centres undefined),inactive
4,Cc1cc2nc3c(=O)[nH]c(=O)[nH]c3nc2c([N+](=O)[O-])c1N,2.41 µM (active)
5,N=C1/C(=C\c2ccc(Br)o2)C(=O)N=C2SC(CC(=O)N3CCOCC3)=NN12,inactive
6,CCN(CC(=O)Nc1c(F)cccc1F)C(=O)CCCc1cccs1,inactive
7,CCCn1c(SCC(=O)NCc2cccs2)nc2c1c(=O)n(C)c(=O)n2C,inactive
8,Cc1ccc(C(=O)CCC(=O)Nc2ncccc2C)cc1,inactive
9,Cc1ccccc1NC(=S)NC(C)CCc1ccccc1 (centres undefined),inactive
10,O=C(/C=C\c1ccccc1)Oc1cccc2cccnc12,inactive
11,O=C1CCN2C=Nc3cccc4ccc1c2c34,2.29 µM (active)
12,O=C(CSc1nc2ccccc2[nH]1)Nc1cccc(S(=O)(=O)N2CCOCC2)c1,inactive
13,O=S(=O)(NCc1cccnc1)c1ccc(Cl)s1,inactive
14,CC(C)CN(C(=O)CSc1nncn1C)C1CCS(=O)(=O)C1 (centres undefined),inactive
15,CCOc1ccc(-n2c(Cc3cc(=O)[nH]c(=O)[nH]3)nnc2SCc2cccnc2)cc1,inactive
16,CC(=O)c1ccc2c(c1)C1C=CCC1C(C(=O)O)N2 (centres undefined),inactive
17,CN(C)c1ccc(/C=N/N(CCO)C2=NS(=O)(=O)c3ccccc32)cc1,4.28 µM (active)
18,O=C(CN1C(=O)/C(=C/c2ccco2)SC1=S)Nc1ccc(C(=O)O)c(O)c1,inactive
19,Cc1ccc(N(C)C(=O)C2CCCN2S(=O)(=O)c2ccc3c(c2)n(C)c(=O)c(=O)n3C)cc1 (centres undefined),inactive
20,COc1ccc(C(=O)OCC(=O)NC2CC2)cc1S(=O)(=O)Nc1ccc(C)cc1,inactive

row,SMILES,AC50
1,CC1CC(C)CN(C(=O)c2ccc3ncsc3c2)C1 (centres undefined),inactive
2,Cc1cccc(Nc2nc(N)c([N+](=O)[O-])c(NCc3ccccc3)n2)c1,inactive
3,C/C(=N/NC(=O)c1cc(O)c(O)c(O)c1)c1ccc([N+](=O)[O-])cc1,inactive
4,O=C(O)CN1C(=O)/C(=C\c2cc(Br)ccc2OCc2ccc([N+](=O)[O-])cc2)SC1=S,inactive
5,C/C(=N\NC(=O)CCc1c(C)n[nH]c1C)c1ccc([N+](=O)[O-])cc1,inactive
6,Cc1nc(Cl)c2c(n1)NC1=C(O2)C(=O)CCC1,11.1 µM (active)
7,O=C(O)c1ccc(NS(=O)(=O)c2ccc3c(c2)C2C=CCC2C(c2ccccc2F)N3)cc1 (centres undefined),inactive
8,CC(C)Cn1c(N)c(C(=O)CSc2nnc(-c3ccco3)n2C)c(=O)n(C)c1=O,inactive
9,O=C(CC1CCCC1)N1CCN(S(=O)(=O)c2ccccc2)CC1,inactive
10,CCOCCCn1c(SCC(=O)NC(C)(C)C)nc2ccccc2c1=O,inactive
11,O=C(OCCN1C(=O)c2cccc3c(N4CCOCC4)ccc(c23)C1=O)c1ccc(Cl)cc1Cl,5.25 µM (active)
12,COc1cccc(-c2cc(C(=O)N3CCN(S(=O)(=O)c4ccccc4)CC3)[nH]n2)c1,inactive
13,O=C(CCn1c(=S)oc2ccccc21)N1CCN(c2ccc(F)cc2)CC1,inactive
14,CN(Cc1cnc2nc(N)nc(N)c2n1)c1ccc(C(=O)NC(CCC(=O)O)C(=O)O)cc1 (centres undefined),inactive
15,O=c1nc(N2CCOCC2)ccn1-c1nc(-c2ccccc2)sc1-c1ccccc1,inactive
16,CC(=O)Oc1ccc2c(c1)Oc1cc(OC(C)=O)ccc1C21OC(=O)c2ccccc21,8.39 µM (active)
17,O=c1ccc2c(-c3ccccc3S(=O)(=O)O)c3ccc(O)c(O)c3oc-2c1O,inactive
18,COc1cccc(NC(=O)CN(C)CC(=O)NCc2ccco2)c1,inactive
19,O=C(O)C(Cc1ccccc1)N1C(=O)/C(=C/C=C/c2ccco2)SC1=S (centres undefined),inactive
